# Test results as given in PubChem BioAssay (NCI).
# About 83,000 compounds went through this panel and 20% of them were active in at least one assay; those are over-represented in the sample as a whole.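 Method: cells in 96-well plates; compound added at one concentration; 48 h incubation; percent growth measured; values under 10 scored active.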 Unmarked numbers belong to inactive results. The source made the active and inactive calls.
# System: NCI-H460 lung
# Assay: NCI-60 one-dose screen, 48 h (100 = growth as untreated, 0 = no growth, -100 = all killed)
# Conditions: 10 µM unless noted
row,SMILES,growth
1,Clc1ccc2oc3c(NCCCN4CCOCC4)c4ccccc4nc3c2c1,6.4% (active)
2,CN(C)c1ccc(/C=C2\Cc3c(F)ccc(Br)c3C2=O)cc1,88.7%
3,O=C(N/N=C/c1ccc([N+](=O)[O-])s1)c1[nH]c2ccc(Br)cc2c1-c1ccccc1,-26.1% (active)
4,CC(O)C(NC(=O)C1CCCN1C(=O)CNC(=O)C1CC(=O)NCC(=O)NC(Cc2c[nH]c3ccccc23)C(=O)NC(Cc2ccc(O)cc2)C(=O)NCC(=O)NC(CO)C(=O)NC(CCC(N)=O)C(=O)NC(Cc2c[nH]c3ccccc23)C(=O)N1)C(=O)NCC(=O)NC(CCC(N)=O)C(=O)NC(CCCNC(=N)N)C(=O)NC(CC(=O)O)C(=O)O (stereo not given),105%
5,O=C(CN1CCOCC1)NNc1ncnc2ccccc12,108%
6,N#Cc1c(-c2ccc(Cl)cc2)nc(SCc2ccccc2)nc1N1CCNCC1,-45.6% (active)
7,Cn1cc(-c2cc(N)n3nc(-c4cn(C)c5ccc(F)cc45)cc3n2)c2cc(F)ccc21,-23.2% (active)
8,CS(=O)(=O)c1ccc(-c2nc3ccccn3c2/C=N/Nc2nc(-c3ccc(Cl)cc3)cs2)cc1,102%
9,O=c1/c(=C\c2ccc(-c3ccccc3)o2)sc2nc(-c3ccccc3)nn12,106%
10,Cc1nc(-c2cc3ccccc3oc2=O)ccc1C(=O)/C=C/c1ccccn1,41.1%
11,Nc1c(C(=O)Nc2ccc(C(F)(F)F)cc2)sc2nc(-c3cnccn3)cc(-c3cccs3)c12,69.7%
12,O=C1Nc2cc(Cl)ccc2/C1=C\c1ccc(OCc2ccc(Br)cc2F)cc1,-82.4% (active)
13,C=CCSc1ccc2c(c1)C(N1CCNCC1)=Nc1ccccc1O2,85.7% [8.25 µM]
14,COc1ccc(NC2=CC(=O)C(C)=C(C)C2=O)cc1,99.6%
15,CS(=O)(=O)c1ccc(-c2nc3ccccn3c2-c2nc3ccc([N+](=O)[O-])cc3[nH]2)cc1,101%
16,CCOC(=O)c1c(Nc2ccccc2)nn2c(-c3ccco3)c(C#N)cnc12,93.1%
17,COc1ccc(NC(=O)c2sc3nc(-c4cnccn4)cc(-c4cccs4)c3c2N)cc1,55.3%
18,CC(=O)c1ccc(Nc2nc(SC(C)C)nc(-c3ccccc3)c2C#N)cc1,101%

row,SMILES,growth
1,COc1ccc(N/N=C/c2c(-c3ccc(S(C)(=O)=O)cc3)nc3ccccn23)cc1,21.8%
2,O=C1C2=C(C(=O)c3c(O)cccc31)C(c1ccco1)c1sc(=O)[nH]c1S2 (stereo not given),-4% (active)
3,COc1ccc(/C=C2\SC(=Nc3cc(C)on3)NC2=O)cc1,103%
4,COc1ccc(-c2nc3ccc(-c4nnc(SCC(=O)Nc5ccc(C(=O)/C=C/c6ccccc6)cc5)o4)cc3[nH]2)cc1OC,106%
5,O=C(CSc1nnc(-c2ccc3nc(-c4ccc(Cl)cc4)[nH]c3c2)o1)Nc1ccc(C(=O)/C=C/c2ccc(Cl)cc2)cc1,102%
6,OC1CCN(CCCOc2c3ccccc3nc3c2oc2ccccc23)CC1,0.894% (active)
7,Nc1cc(-c2c[nH]c3ccccc23)nc2cc(-c3c[nH]c4ccccc34)nn12,4.94% (active)
8,N[C@@H](Cc1cn(-c2c3ccccc3nc3ccccc23)nn1)C(=O)O,111%
9,CCN1CCN(S(=O)(=O)c2oc(-c3ccc(Cl)cc3)nc2C#N)CC1,105%
10,OC1CCc2c(-c3ccc4ncnc(N5CCc6cc(F)c(Cl)cc65)c4c3)cncc21 (stereo not given),50.7%
11,O=C(N/N=C/c1ccc([N+](=O)[O-])o1)c1[nH]c2ccc(Br)cc2c1-c1ccccc1,-31.4% (active)
12,N#Cc1ccc(C(=O)CSc2nc(Nc3ccc(S(N)(=O)=O)cc3)c3ccccc3n2)cc1,111%
13,COc1cc(/C=C/C(=O)c2cc(OC)c(OC)c(OC)c2)ccc1Oc1nc(NCCO)nc(N2CCOCC2)n1,-51.6% (active)
14,NC(=O)c1c(NC(=O)c2ccc(C3CCCCC3)cc2)sc2c1CCC(=O)C2,15.8%
15,COc1cc2nc(-c3ccc(C(F)(F)F)cc3)cc(OCCCNCC3CCCO3)c2cc1OC (stereo not given),21.8%
16,Nc1c(C(=O)c2ccc(Br)cc2)oc2nc(-c3cnccn3)cc(-c3cccs3)c12,97.2%
17,Cc1sc2c(c1C)c(=O)nc1c(-c3nc(-c4ccc(F)cc4)no3)n[nH]n12,107%
